An excerpt weighted towards active compounds, which were near 19% of everything screened.
TDP1 cell CPT: growth inhibition of DT40 Tdp1-/-;hTDP1 cells with camptothecin (screen for TDP1 inhibitors) | chicken DT40 Tdp1-/-;hTDP1 cells + 20 nM CPT, ATP luminescence, 48 h | Potency, µM (highest dose often 46.2 µM), inactives show at the highest dose activity change, negative = growth inhibition, usual class: inhibitors | hit rate 12% among 420,000; also: potency is read from the fitted curve at half-maximal effect; nearly all actives have a fitted effect of over 55% in size
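Chicken DT40 Tdp1-/- cells stably complemented with human TDP1 were seeded at 400 cells/well in medium containing 20 nM camptothecin, exposed to pin-transferred compounds, and grown at 37 °C for at least 48 hr. Viability was read as ATP luminescence.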
HT1080-NT tox: kills 2HG-producing HT-1080-NT fibrosarcoma cells. HT-1080-NT fibrosarcoma viability, CellTiter-Glo ATP luminescence, 48 h. Potency, µM (top dose mostly 46.1 µM), inactives show at the highest dose activity, negative = less viability, most hits filed as cytotoxic. hit rate 1.6% among 360,000;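 also: NT is the 2HG producing partner of a matched IDH1 knockdown line; potency is read from the fitted curve at half-maximal effect; 0% = DMSO-treated cells and -100% = media-only wells without cells; nearly all actives have a fitted effect of over 55% in size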
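Fibrosarcoma NT cells, 750 per well in 5% FBS RPMI, were exposed to compound for 48 hours. Viability: CellTiter-Glo luminescence.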
HT1080 IDH1KD tx: kills HT-1080 cells with IDH1 knockdown. HT-1080 IDH1 knockdown viability, ATP luminescence, 48 h. Potency, µM (titrated, usually from 46.1 µM), for inactives: at the top dose activity, negative = toxicity, actives largely listed as cytotoxic. hit rate 2% among 360,000. AID 686971;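 also: potency is read from the fitted curve at half-maximal effect; 0% = DMSO wells and -100% = cell-free medium wells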
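Assay cells: HT-1080 with IDH1 knockdown, 750 per well, RPMI/5% FBS. Exposure: 48 h at 37 °C following 2 h pre-incubation. Read: CellTiter-Glo luminescence; fitted concentration-response, curve class assigned.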
IL1B secr inh: blocks inflammasome-driven IL-1 beta release; THP-1 LPS/ATP IL-1B secretion, AlphaLISA, 16 h; hits give low values; hit rate 4.7% among 360,000; activity change, % at 57.5 µM; in the data active = activity change below about -50%; inconclusive = mostly about -30% to -49%
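THP-1 cells pretreated 1 hr with compounds (up to 57.5 uM final), then stimulated with LPS (250 ng/mL final) plus ATP (1.25 mM final); secreted IL-1B measured by AlphaLISA after 16 hr, decreased signal indicating inhibition.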
TDP1 cell noCPT: qHTS for Inhibitors of human tyrosyl-DNA phosphodiesterase 1 (TDP1): qHTS in cells in absence of CPT. Potency, µM (highest dose often 46.2 µM), for inactives: at the highest dose activity change, negative = growth inhibition, actives largely listed as inhibitors. hit rate 15% among 420,000. DT40 Tdp1-/- hTDP1 cells, no CPT, ATP luminescence, 48 h. AID 686978, 2013; also: potency is read from the fitted curve at half-maximal effect; nearly all actives have a fitted effect of over 55% in size
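Seeded 400 DT40-hTDP1 cells/well (vehicle DMSO, no 20 nM CPT); pinned compounds; ≥48 hr at 37 °C; CellTiter-Glo luminescence as viability measure.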
* hit, by the source's call; ? = inconclusive; nt = no result given. Unless noted, calls follow the shape of the dose curve; as a rule, active = well fitted curve in the direction sought with a large enough effect; inconclusive = small, poorly fitted or top-dose-only effect, or another doubt; inactive = no such curve, though single readings can be large; an effect the other way counts as inactive or inconclusive. Unless noted, % is scaled to controls: 0 for no effect and ±100 for the full control effect.

SMILES | TDP1 cell CPT | HT1080-NT tox | HT1080 IDH1KD tx | IL1B secr inh | TDP1 cell noCPT
CCOC(=O)c1c(S(=O)(=O)N2CCCC(C(=O)N3CCN(c4ccccc4)CC3)C2)c(C)n(C)c1C (stereo not given) | 14.6µM* | nt | nt | nt | ?
Cc1cccc(NS(=O)(=O)c2ccc(C3CCCCC3)cc2)c1 | 20.6µM* | ? | ? | -11.2 | 14.6µM*
CC(C)CC(=O)Nc1ccc([N+](=O)[O-])cc1Cl | 2.7% | -1.4% | -1.6% | -10.5 | 3.5%
COc1ccc(-c2cn(-c3ccc(Cl)cc3)c3[n+]2CCCCC3)cc1 | 2.31µM* | -24.6% | -23.6% | ? | 2.59µM*
COc1ccccc1C(CNC(=O)c1oc2ccccc2c1C)N1CCCC1 (stereo not given) | ? | 0.6% | 13.0% | -5.9 | 23.1µM*
COc1ccccc1NC(=S)N1CCN(c2nc(-c3ccccc3)cs2)CC1 | 18.4µM* | -1.9% | -8.6% | -3.0 | 16.4µM*
CCOc1ccc(NC(=O)c2ccc(S(=O)(=O)N(C)C)cc2)cc1 | -23.0% | 3.7% | -3.3% | 0.9 | -20.7%
Cc1cccc(C)c1Nc1nn2c(=O)c3cc4c(cc3nc2s1)OCO4 | -7.5% | nt | nt | nt | ?
O=C1CC(N2CCN(Cc3ccccc3)CC2)C(=O)N1CCc1ccccc1 (stereo not given) | ? | 6.8% | 5.3% | 11.5 | -21.1%
COc1cccc(NC(=S)N/N=C2\CC(C)(C)Oc3ccc(O)cc32)c1 | ? | -12.5% | -13.1% | -28.2 | ?
CN(Cc1ccccc1)c1nc2c(c(=O)[nH]c(=O)n2C)n1CCCc1ccccc1 | 29.1µM* | ? | -18.6% | -53.9* | 35.5µM*
CCOC(=O)c1cnc2c(Cl)cccc2c1NCCCN1CCOCC1 | ? | -10.8% | -4.2% | -13.6 | ?
Cc1cccc(-c2c3c(=O)n(C)c(=O)n(C)c3cn2C(C)C)c1 | 16.4µM* | -18.9% | -24.4% | -1.9 | 20.6µM*
COc1ccc(-c2nc(N)c(C#N)c(-c3cccnc3)c2C)cc1 | -7.3% | 4.8% | -0.4% | -19.5 | ?
CN(C)C(=O)CSc1nc2ccccc2n1Cc1ccccc1 | ? | -4.3% | -5.5% | 10.3 | ?
COC(=O)c1ccc2nc(NC(=O)C3CCCCC3)sc2c1 | ? | 9.5% | 13.5% | 10.4 | 11.2%
O=C(O)C(=Cc1ccc([N+](=O)[O-])cc1)c1cccc(Cl)c1 | 8.2µM* | -1.9% | 0.4% | 26.1 | ?
CC(C)Cn1c(-c2ccc(Br)cc2)c[nH]c1=S | 16.4µM* | -8.2% | -0.1% | -9.9 | 14.6µM*
Cc1ccc(Cl)cc1N1CCN(S(=O)(=O)c2c(C(=O)N3CCOCC3)c(C)n(C)c2C)CC1 | ? | -8.7% | -1.0% | -14.8 | ?
CCCCC1OC23CCCCC2C(C#N)(C#N)C1(C#N)C(=N)O3 (stereo not given) | 6.51µM* | 6.9% | 5.8% | -101.8* | 6.51µM*
O=[N+]([O-])c1cc(Br)cc(/C=N/n2cnnc2)c1O | -26.2% | -13.6% | -14.9% | -0.6 | ?
CCCc1cc(=O)n2[nH]c(SCc3ccc(Cl)cc3)nc2n1 | ? | 2.2% | -22.2% | -71.9* | 2.5%
CCOCCCNCc1ccc(OC)cc1 | -26.8% | 7.8% | 20.8% | -15.6 | -9.0%
Cn1c(/C=C/c2cccc([N+](=O)[O-])c2)c([N+](=O)[O-])c(=O)n(C)c1=O | ? | -21.0% | ? | -107.1* | 14.6µM*
CC(C)(C)NC(=O)C(c1ccc(-c2ccccc2)cc1)N(C[C@H]1CC[C@@H]([C@@H]2CC[C@H](CO)O2)O1)C(=O)c1ccccc1F (stereo not given in full) | 29.1µM* | 0.7% | -10.4% | -63.3* | 16.4µM*
C=CCn1c(C)cc(C(=O)COC(=O)c2ccc3c(c2)NC(=O)CS3)c1C | ? | -25.0% | -24.9% | ? | 16.4µM*
CC(C)(C)N(Cc1ccccc1)C(=O)COC(=O)C1CCCCC1 | -6.7% | 4.6% | 2.3% | 10.0 | -2.0%
